# According to PubChem BioAssay (NCATS):
# Inconclusive results are not listed. Active and inactive are the calls of the source. Unless noted, calls come from the whole dose curve; as a rule, active = well fitted curve in the direction sought with a large enough effect; inconclusive = small, poorly fitted or top-dose-only effect, or another doubt; inactive = no such curve, though single readings can be large; an effect the other way counts as inactive or inconclusive.
# Biological target: Cytochrome P450 2D6 (Homo sapiens) (UniProt P10635)
# Sequence (P10635 whole entry, looked up): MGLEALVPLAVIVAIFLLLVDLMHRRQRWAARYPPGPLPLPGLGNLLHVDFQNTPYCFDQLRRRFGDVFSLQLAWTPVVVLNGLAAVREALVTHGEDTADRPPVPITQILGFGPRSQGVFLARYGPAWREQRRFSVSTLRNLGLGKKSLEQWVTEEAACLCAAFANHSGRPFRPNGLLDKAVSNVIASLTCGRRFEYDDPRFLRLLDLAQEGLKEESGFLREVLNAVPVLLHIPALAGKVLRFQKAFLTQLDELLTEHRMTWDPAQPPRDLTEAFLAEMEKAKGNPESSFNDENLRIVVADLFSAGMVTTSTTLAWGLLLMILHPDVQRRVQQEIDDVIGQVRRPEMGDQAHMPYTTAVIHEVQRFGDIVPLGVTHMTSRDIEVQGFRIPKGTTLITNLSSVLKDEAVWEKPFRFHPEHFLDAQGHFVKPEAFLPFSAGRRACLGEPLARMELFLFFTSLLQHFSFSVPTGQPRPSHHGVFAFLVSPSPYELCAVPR
# Experiment: qHTS Assay for Inhibitors and Substrates of Cytochrome P450 2D6 (AID 891); note: potency is the fitted concentration of half-maximal effect; nearly all actives have a fitted effect of over 60% in size
# Conditions: recombinant CYP2D6, luciferin-ME EGE luminescence; series mostly up to 57.1 µM; activity change, negative = inhibition: at the top concentration
# Procedure, shortened: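 Luminescent read-out of luciferin formed by 5 nM human CYP2D6 demethylating 30 uM Luciferin-ME EGE (Km level) over 60 min at room temperature after NADPH regeneration addition. Data normalized to full inhibition by 1.43 uM quinidine.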
row,Structure (SMILES),Potency
1,COc1ccc2[nH]cc(CCNc3nc(-c4ccc(N(C)C)cc4)nc4ccccc34)c2c1,7.94 µM (active)
2,CC(=O)NCCNc1nc(-c2ccccc2C)nc2ccccc12,5.01 µM (active)
3,COc1ccc2[nH]cc(CCNc3ccnc(-c4ccc5c(c4)OCO5)n3)c2c1,7.94 µM (active)

# Biological target: Cytochrome P450 2C19 (Homo sapiens) (UniProt P33261)
# Sequence (P33261 whole entry, looked up): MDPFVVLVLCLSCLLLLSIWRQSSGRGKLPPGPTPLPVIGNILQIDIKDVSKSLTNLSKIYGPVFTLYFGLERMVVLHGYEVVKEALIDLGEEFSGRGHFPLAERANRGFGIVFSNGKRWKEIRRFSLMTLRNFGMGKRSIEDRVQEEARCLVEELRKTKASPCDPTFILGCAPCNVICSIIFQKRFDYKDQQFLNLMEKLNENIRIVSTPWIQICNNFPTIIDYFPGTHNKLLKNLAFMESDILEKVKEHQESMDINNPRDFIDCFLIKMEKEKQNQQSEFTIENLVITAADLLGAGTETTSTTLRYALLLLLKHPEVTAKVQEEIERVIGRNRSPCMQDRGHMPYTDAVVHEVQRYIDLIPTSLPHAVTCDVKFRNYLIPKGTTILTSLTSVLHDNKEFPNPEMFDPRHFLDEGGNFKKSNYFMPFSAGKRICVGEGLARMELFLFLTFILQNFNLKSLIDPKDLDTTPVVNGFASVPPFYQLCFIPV
# Experiment: qHTS Assay for Inhibitors and Substrates of Cytochrome P450 2C19 (AID 899); note: potency is the fitted concentration of half-maximal effect; nearly all actives have a fitted effect of over 60% in size
# Conditions: recombinant CYP2C19, luciferin-H EGE luminescence; series mostly up to 57.1 µM; activity, negative = inhibition: at the top concentration
# Procedure, shortened: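 Signal comes from luciferase acting on luciferin released by CYP2C19-mediated hydroxylation of Luciferin-H EGE, 10uM (KM). Assay mix: 5nM enzyme, 50mM KPO4; 60 min at 37C with NADPH regeneration. Data normalized against 57uM ketoconazole.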
row,Structure (SMILES),Potency
1,CNc1nc(-c2cccc(C#N)c2)nc2ccccc12,7.94 µM (active)
2,COc1ccc2[nH]cc(CCNc3nc(-c4ccc(N(C)C)cc4)nc4ccccc34)c2c1,7.94 µM (active)
3,COc1ccccc1CNc1ccnc(-c2ccccc2Cl)n1,1.58 µM (active)
4,COc1ccc2[nH]cc(CCNc3ccnc(-c4ccc(N(C)C)cc4)n3)c2c1,6.31 µM (active)
5,COc1ccc2[nH]cc(CCNc3ncncc3-c3cccnc3)c2c1,3.16 µM (active)
6,COc1ccccc1CNc1cc(-c2ccccc2OC)ncn1,1.58 µM (active)
7,COc1ccc2[nH]cc(CCNc3ccnc(-c4ccc5c(c4)OCO5)n3)c2c1,0.631 µM (active)

# Tested on: not listed separately
# Experiment: qHTS Assay for Identification of Small Molecule Agonists for Hypoxia Response Element Signaling Pathway (AID 914; active = well fitted activation curve with a large enough effect in the signal ratio, with a control signal flat, not every such curve was filed as active; the % refers to the signal ratio; note: % of control where 0% means no effect)
# Conditions: ME-180 (cervical carcinoma) HRE-bla reporter, beta-lactamase ratio, CoCl2, 17 h; activation: stronger effect = higher value
# Procedure, shortened: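 In Opti-MEM containing 0.5% dialyzed FBS and 10 mM HEPES, ME-180 HRE-bla cells received a compound titration and EC50 CoCl2. They were incubated 17 hours, then CCF4-loaded 2.5 hours at room temperature before ratio reading.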
row,Structure (SMILES),activation
1,COc1ccccc1-c1cc(NCc2cnc(C)cn2)ncn1,25.8% (inactive)
2,Cn1cc(-c2nc3cncnc3n(Cc3ccccc3Cl)c2=O)c2ccccc21,15.7% (inactive)
3,CC(=O)NCCNc1nc(-c2ccccc2C)nc2ccccc12,-1% (inactive)
4,CS(=O)(=O)Nc1cccc(-c2cc(Nc3ccccc3)ncn2)c1,-13.8% (inactive)
5,Cc1cnc(CNc2cc(-c3ccccc3C(F)(F)F)ncn2)cn1,4.59% (inactive)

# Biological target: Dual specificity protein kinase CLK4 (Homo sapiens) (UniProt Q9HAZ1)
# Sequence (Q9HAZ1 whole entry, looked up): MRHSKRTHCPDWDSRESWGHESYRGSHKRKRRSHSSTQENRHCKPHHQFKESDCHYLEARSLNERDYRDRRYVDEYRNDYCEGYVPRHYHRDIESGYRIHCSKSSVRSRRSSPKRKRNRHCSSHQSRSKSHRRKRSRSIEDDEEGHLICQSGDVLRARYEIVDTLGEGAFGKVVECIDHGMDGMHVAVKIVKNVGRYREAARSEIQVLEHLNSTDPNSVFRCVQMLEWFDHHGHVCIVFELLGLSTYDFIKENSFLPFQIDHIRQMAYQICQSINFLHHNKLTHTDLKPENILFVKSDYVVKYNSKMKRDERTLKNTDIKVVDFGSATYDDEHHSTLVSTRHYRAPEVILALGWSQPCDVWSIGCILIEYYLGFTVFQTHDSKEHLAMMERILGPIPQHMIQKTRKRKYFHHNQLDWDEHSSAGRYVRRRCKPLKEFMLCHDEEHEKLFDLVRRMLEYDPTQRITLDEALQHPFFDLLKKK
# Experiment: qHTS Assay for Inhibitors of CDC-like Kinase 4 (ADP-Glo Assay) (AID 1771); note: nearly all actives have a fitted effect of over 70% in size; note: potency is the fitted concentration of half-maximal effect; for activity change, negative = inhibition: % is set by controls: 0 for no effect and ±100 for the full control effect
# Conditions: recombinant CLK4, ADP-Glo luminescence; series mostly up to 80 µM; activity change, negative = inhibition: at the top concentration
# Procedure, shortened: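 ADP production was read by ADP-Glo luminescence after residual ATP depletion, following 1 h room-temperature reaction of 25 nM Clk4, 1 uM ATP and 100 uM RS peptide with MgCl2, EGTA, DTT and Triton X-100.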
Structure (SMILES),"activity change, negative = inhibition",Potency
COc1cccc(Cn2c(=O)c(-c3cccc(C#N)c3)nc3cnc(N4CCOCC4)nc32)c1,8.46% (inactive),
COc1ccccc1-c1cc(NCc2cnc(C)cn2)ncn1,,28.2 µM (active)
CNc1nc(-c2cccc(C#N)c2)nc2ccccc12,,11.2 µM (active)
COc1ccc2[nH]cc(CCNc3nc(-c4ccc(N(C)C)cc4)nc4ccccc34)c2c1,,28.2 µM (active)
COc1ccccc1CNc1ccnc(-c2ccccc2Cl)n1,-1.66% (inactive),
COc1cccc(Cn2c(=O)c(-c3ccc(F)cc3)nc3cncnc32)c1,-2.63% (inactive),
Cc1noc(C)c1-c1nc(NC2CC2)c2ccccc2n1,,14.1 µM (active)
COc1cccc(Nc2ncc3ncc(=O)n(C[C@H]4CCCO4)c3n2)c1,,1.58 µM (active)
COc1ccc(-c2nc3cnc(OCc4ccccc4)nc3n(CCC#N)c2=O)cc1,5.19% (inactive),
COc1ccc2[nH]cc(CCNc3ccnc(-c4ccc(N(C)C)cc4)n3)c2c1,,14.1 µM (active)
Cn1cc(-c2nc3cncnc3n(Cc3ccccc3Cl)c2=O)c2ccccc21,0.637% (inactive),
COc1cccc(-c2cc(NCc3cnc(C)cn3)ncn2)c1,,15.8 µM (active)
CC(=O)NCCNc1nc(-c2ccccc2C)nc2ccccc12,,15.8 µM (active)
COc1ccc(Oc2ncc3nc(-c4ccc(F)cc4)c(=O)n(Cc4cccs4)c3n2)cc1,8.29% (inactive),
CS(=O)(=O)Nc1cccc(-c2cc(Nc3ccccc3)ncn2)c1,,35.5 µM (active)
CNc1nc(-c2ccc(C(=O)N(C)C)cc2)nc2ccccc12,,28.2 µM (active)
Cc1cnc(CNc2cc(-c3ccccc3Cl)ncn2)cn1,,20 µM (active)
CN(Cc1ccco1)c1cc(-c2cccc(C#N)c2)ncn1,,28.2 µM (active)
Cc1cnc(CNc2cc(-c3ccccc3C(F)(F)F)ncn2)cn1,-28% (inactive),
COc1cccc(-c2cc(NCc3cccnc3)ncn2)c1,,14.1 µM (active)
COc1ccc(CNc2ncncc2-c2ccc(C(=O)N(C)C)cc2)c(OC)c1,-18.3% (inactive),
Cn1c(=O)c(-c2cc(F)cc(F)c2)nc2cncnc21,-28.9% (inactive),
Cc1cnc(CNc2cc(-c3cccnc3)ncn2)cn1,,31.6 µM (active)

# Biological target: Dual specificity protein kinase CLK4 (Homo sapiens) (UniProt Q9HAZ1)
# Experiment: qHTS Assay for Inhibitors of CDC-like Kinase 4 (ADP-FP Assay) (AID 1795); note: nearly all actives have a fitted effect of over 60% in size; note: potency is the fitted concentration of half-maximal effect;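 for activity change, negative = inhibition: recombinant human CLK4 phosphorylating RS repeat peptide at 1 µM ATP; % is set by controls: 0 for no effect and ±100 for the full control effect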
# Conditions: Transcreener ADP fluorescence polarization; series mostly up to 50 µM; activity change, negative = inhibition: at the top concentration
# Procedure, shortened: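 FP readout: Orange Transcreener ADP2 tracer (4 nM) plus ADP antibody, read after 30 min at room temperature. Kinase step: 6.25 nM Clk4, 100 uM RS peptide, 1 uM ATP, pH 7.5, 1 h.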
Structure (SMILES),"activity change, negative = inhibition",Potency
CC(=O)NCCNc1nc(-c2cccc(NS(C)(=O)=O)c2)nc2ccccc12,-21.1% (inactive),
Cc1noc(C)c1-c1nccc(NCCN2CCOCC2)n1,-19.1% (inactive),
Cc1cnc(CNc2ccnc(-c3cccc(NS(C)(=O)=O)c3)n2)cn1,-1.99% (inactive),
CN(C)C(=O)c1ccc(-c2cncnc2-n2ccnc2)cc1,-3.27% (inactive),
COc1ccc2[nH]cc(CCNc3nc(-c4ccc(N(C)C)cc4)nc4ccccc34)c2c1,-15.2% (inactive),
COCCNc1nc(-c2c(C)noc2C)nc2ccccc12,-18% (inactive),
CN(C)C(=O)c1ccc(-c2ccc3ncnc(N4CCOCC4)c3c2)cc1,-15.4% (inactive),
COc1ccccc1CNc1ccnc(-c2ccccc2Cl)n1,7.35% (inactive),
COc1cccc(Cn2c(=O)c(-c3ccc(F)cc3)nc3cncnc32)c1,5.05% (inactive),
COc1cccc(Nc2ncc3ncc(=O)n(C[C@H]4CCCO4)c3n2)c1,,0.794 µM (active)
Cn1cc(-c2nc3cncnc3n(C3CC3)c2=O)c2ccccc21,-6.2% (inactive),
COc1ccc(-c2nc3cnc(OCc4ccccc4)nc3n(CCC#N)c2=O)cc1,11.6% (inactive),
COc1ccc2[nH]cc(CCNc3ccnc(-c4ccc(N(C)C)cc4)n3)c2c1,-20.8% (inactive),
Cn1cc(-c2nc3cncnc3n(Cc3ccccc3Cl)c2=O)c2ccccc21,8.5% (inactive),
COc1ccc(Oc2ncc3nc(-c4ccc(F)cc4)c(=O)n(Cc4cccs4)c3n2)cc1,9.65% (inactive),
COc1ccc2[nH]cc(CCNc3ncncc3-c3cccnc3)c2c1,-13.9% (inactive),
COc1ccccc1CNc1cc(-c2ccccc2OC)ncn1,-7.96% (inactive),
CN(C)C(=O)c1ccc(-c2nccc(-n3ccnc3)n2)cc1,-13.7% (inactive),
Cc1ccccc1-c1nc(N(C)C)c2ccccc2n1,-29.1% (inactive),
Cc1noc(C)c1-c1nccc(NCc2ccccc2)n1,-15.2% (inactive),
CN(C)C(=O)c1ccc(-c2ccc3ncnc(N4CCNCC4)c3c2)cc1,-22.8% (inactive),
COc1ccc2[nH]cc(CCNc3ccnc(-c4ccc5c(c4)OCO5)n3)c2c1,-28.7% (inactive),
COc1ccc(CNc2ncncc2-c2ccc(C(=O)N(C)C)cc2)c(OC)c1,7.1% (inactive),
Cn1c(=O)c(-c2cc(F)cc(F)c2)nc2cncnc21,-9.41% (inactive),
COc1cccc(-c2cncnc2NCc2cnc(C)cn2)c1,-14.2% (inactive),
COc1ccccc1-c1nc(NCCN2CCOCC2)c2ccccc2n1,-11.7% (inactive),
Cc1cnc(CNc2cc(-c3cccnc3)ncn2)cn1,-13.2% (inactive),
Cc1cnc(CNc2cc(-c3ccccc3C)ncn2)cn1,-18.9% (inactive),
